Experimental findings from PubChem BioAssay (Tox21) are described below.

Results filed as inconclusive are left out. Entries that show only a call come without a potency. A number with no mark means an inactive call. The source made the active and inactive calls. Calls follow the shape of the dose curve; as a rule, active = well fitted cell-killing curve with a large enough effect in the repeat runs; inconclusive = weak or mixed curves; inactive = flat fitted curve, though single readings scatter.
Potency is read from the fitted curve at half-maximal effect.

The nature of this test: qHTS RealTime-Glo MT Cell Viability Assay in HepG2 cells - 8 hour (AID 1224873). Also: nearly all actives have a fitted effect of over 55% in size. The following applies: RealTime-Glo luminescence; series mostly up to 76.8 µM. An excerpt: National Center for Advancing Translational Sciences [NCATS]
NIH Chemical Genomics Center [NCGC]
U.S. Environmental Protection Agency [EPA]
National Institutes of Environmental Health Sciences [NIEHS]
National Toxicology Program [NTP]
U.S. Food and Drug Administration [FDA]
Measure of cell viability is critical in the cell-base assay. Analysis of cell viability is necessary for the characterization of cell responses to cytotoxic drugs and environmental stress. A RealTime-Glo MT Cell Viability Assay to monitor cell viability in real time of continues cell culture during 40 hours of compound treatment was used to screen Tox21 10K library compounds in HepG2 cells. The RealTime-Glo MT Cell Viability Assay is a nonlytic, homogeneous, bioluminescent method to measure cell viability in real time using a simple, plate-based method. The assay involves adding NanoLuc luciferase and a cell-permeant prosubstrate to cells in culture. Viable cells reduce the proprietary prosubstrate to generate a substrate for NanoLuc luciferase. This substrate diffuses from cells into the surrounding culture medium, where it is rapidly used by the NanoLuc Enzyme to produce a luminescent signal. The signal correlates with the number of viable cells, making the assay well suited for cytotoxicity studies.
Tox21 Assay Protocol Summary:
The mixture of HepG2 cell suspension and reagents were dispensed at 600cells/6 ul/well in 1536-well tissue culture treated black solid bottom plates using a Multidrop dispenser. After the assay plates were incubated at a 37 C/5% CO2 incubator for 5 hours, 23 nL of compounds dissolved in DMSO, positive and negative controls was transferred to the assay plate by a pintool work station. The plates were incubated at 37 C for 40 hours. The luminescence intensity were measured at 0h, 8h, 16h, 24h, 32h and 40h time points using ViewLux plate reader during compound treatment.
Regarding `C/C=C/C(=O)C1=C(C)C=CCC1(C)C`, the Potency entry was “inactive”.

Turning to `N#CCCOCCC#N`, the Potency entry was “inactive”.

`CSc1nnc(C(C)(C)C)c(=O)[nH]1`: the Potency result is “inactive”.

As to `CCOC=C(C(=O)OCC)C(=O)OCC`, the Potency result was “inactive”.

With `CCC(O)CO` (stereo not given), the Potency result is “inactive”.

`CCCCC/C=C\C=C\C(=O)OCC`: the Potency entry was “inactive”.

Take `C=C(C)CCO`: the Potency result is “inactive”.

Consider `CCOC(=O)C1=NN(c2ccc(Cl)cc2Cl)C(C)(C(=O)OCC)C1` (stereo not given), for which the Potency entry is “inactive”.

`CCCOC(=O)c1ccc(O)cc1`: the Potency entry was “inactive”.

Regarding `CCC1(C)C(=O)N(Cl)C(=O)N1Cl` (stereo not given), the Potency entry is “inactive”.

For the compound `CCOC(=O)[C@H](O)[C@@H](O)C(=O)OCC`, the Potency result is “inactive”.

As to `Cc1ccc(S(=O)(=O)C(I)I)cc1`, the Potency was 12.3 µM (active).

For `c1ccc2occc2c1`, the Potency entry was “inactive”.

As to `CCC(C)(C)c1ccc(CC(C)CN2C[C@@H](C)O[C@@H](C)C2)cc1` (stereo not given in full), the Potency result is “inactive”.

For the compound `O=[N+]([O-])c1ccc(CO)cc1`, the Potency result was “inactive”.

On to `O=C(Nc1ccccc1)c1cc(Cl)ccc1O`, for which the Potency entry is “inactive”.

As to `N#Cc1ccc(C/C(=N/NC(=O)Nc2ccc(OC(F)(F)F)cc2)c2cccc(C(F)(F)F)c2)cc1`, the Potency result is “inactive”.

As to `O=C1CCC/C=C\CCCCCCCCCC1`, the Potency entry is “inactive”.

Take `ClC(c1ccccc1)(c1ccccc1)c1ccccc1`: the Potency result was “inactive”.

For the compound `CCCCCCCCCCCCS(=O)(=O)Cl`, the viability change, negative = cytotoxic is -5.43% [at 15.8 µM].

For `CC(Cc1ccc(O)c(O)c1)C(C)Cc1ccc(O)c(O)c1` (stereo not given), the Potency was 43.6 µM (active).

On to `Nc1ccc(Oc2cccc(Oc3ccc(N)cc3)c2)cc1`, for which the Potency entry was “inactive”.

Turning to `C=COCCCC`, the Potency entry is “inactive”.

`C=C[Si](C)(C)Cl`: the viability change, negative = cytotoxic was -15.7% [at 6.97 µM].

As for `C=CC(=O)OCCOC1C2CCC1C1CC=CC12` (stereo not given), the viability change, negative = cytotoxic was 0.124% [at 15.8 µM].

As for `O=C1OCc2ccccc21`, the Potency result was “inactive”.

As to `NCc1cccc(C2CCN(C(=O)c3ccc(C#Cc4ccccc4F)o3)CC2)c1`, the Potency is 49 µM (active).

Consider `[Cl][Eu]([Cl])[Cl]`, for which the Potency entry is “inactive”.

Regarding `CCn1c2ccccc2c2ccccc21`, the Potency result is “inactive”.

`c1ccc2c(c1)-c1ccc3ccc4cccc5cc-2c1c3c45`: the Potency result is “inactive”.

Consider `CCCCCCCCOC(=O)c1cc(O)c(O)c(O)c1`, for which the Potency was 17.4 µM (active).

Take `CCCCCCCCSCc1cc(C)c(O)c(CSCCCCCCCC)c1`: the Potency entry was “inactive”.

Consider `COc1cc2ncnc(Nc3cccc(Cl)c3)c2cc1OC`, for which the viability change, negative = cytotoxic is -19.1% [at 15.8 µM].

Consider `CC1(C)[C@H](C(=O)OCc2cccc(Oc3ccccc3)c2)[C@@H]1C=C(Cl)Cl`, for which the Potency entry was “inactive”.

As for `O=c1[nH]cccc1O`, the Potency result is “inactive”.

With `Oc1ccc(Cl)cc1C1CCCC1`, the Potency entry is “inactive”.

As to `O=C1c2ccccc2C(=O)c2c(Cl)cccc21`, the Potency result was “inactive”.

For `CCCCCN=C(N)N/N=C/c1c[nH]c2ccc(OC)cc12`, the Potency was 10.7 µM (active).

In the case of `Clc1ccc2c(Cl)ccnc2c1`, the Potency result was “inactive”.

On to `CCN(CC)c1ccc(C=O)cc1`, for which the Potency result was “inactive”.
